# From PubChem BioAssay
# An excerpt weighted towards active compounds, which were near 19% of everything screened.
# DT40 TDP1 CPT = DT40-hTDP1 cell growth loss with CPT | Potency, µM (titrated, usually from 46.2 µM), without a hit: top-dose activity change, negative = growth inhibition, actives largely listed as inhibitors | 420,000 tested, 12% active | chicken DT40 Tdp1-/-;hTDP1 cells + 20 nM CPT, ATP luminescence, 48 h; also: nearly all actives have a fitted effect of over 55% in size
#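 Chicken DT40 Tdp1-/- cells stably complemented with human TDP1 were seeded at 400 cells/well in medium containing 20 nM camptothecin, exposed to pin-transferred compounds, and grown at 37 °C for at least 48 hr. Viability was read as ATP luminescence.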
# TDP1 cell noCPT = qHTS for Inhibitors of human tyrosyl-DNA phosphodiesterase 1 (TDP1): qHTS in cells in absence of CPT; DT40 Tdp1-/- hTDP1 cells, no CPT, ATP luminescence, 48 h; Potency, µM (highest dose often 46.2 µM), without a hit: top-dose activity change, negative = growth inhibition, usual class: inhibitors; 420,000 tested, 15% active; AID 686978, 2013; also: nearly all actives have a fitted effect of over 55% in size
#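 Cells were dispensed at 400 per well, compounds added by pin tool, plates incubated ≥48 hr at 37 °C, then CellTiter-Glo added for 30 min at room temperature before luminescence reading. Line: DT40 Tdp1-/- complemented with hTDP1; camptothecin omitted.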
# KB-V1 cytotox = KB-V1 MDR subline cytotoxicity. KB-V1 MDR cells viability, CellTiter-Glo, 72 h. Potency, µM (doses to about 46.1 µM), actives largely listed as cytotoxic. 400,000 tested, 3.4% active; also: nearly all actives have a fitted effect of over 60% in size
#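 KB-V1 cells (P-gp-expressing MDR subline of KB-3-1) in phenol-red-free DMEM with 10% FBS were exposed to library compounds over a concentration series for 72 h at 37 degrees C. Viability read by CellTiter-Glo luminescence; concentration-effect curves fitted after normalization.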
# HT1080 IDH1KD tx = kills HT-1080 cells with IDH1 knockdown | HT-1080 IDH1 knockdown viability, ATP luminescence, 48 h | Potency, µM (highest dose often 46.1 µM), inactives show at the top dose activity, negative = toxicity, usual class: cytotoxic | 360,000 tested, 2% active | AID 686971;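 also: 0% = DMSO wells and -100% = cell-free medium wells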
#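 In this qHTS, HT-1080 cells depleted of IDH1 are exposed for 48 h at 37 °C to compound titrations. Toxicity is scored from CellTiter-Glo luminescence, with DMSO as full viability and medium alone as none.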
# HT1080-NT tox = kills 2HG-producing HT-1080-NT fibrosarcoma cells. Potency, µM (highest dose often 46.1 µM), inactives show top-dose activity, negative = less viability, most hits filed as cytotoxic. 360,000 tested, 1.6% active. HT-1080-NT fibrosarcoma viability, CellTiter-Glo ATP luminescence, 48 h;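 also: NT is the 2HG producing partner of a matched IDH1 knockdown line; 0% = DMSO-treated cells and -100% = media-only wells without cells; nearly all actives have a fitted effect of over 55% in size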
#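 Viability by CellTiter-Glo luminescence after 48 h compound exposure at 37C of HT-1080-NT cells (750/well, RPMI, 5% FBS). % activity scaled between DMSO wells and medium-only wells, then curve-fitted and categorized by curve class.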
# KB-3-1 cytotox = kills parental KB-3-1 adenocarcinoma cells; KB-3-1 viability, CellTiter-Glo ATP luminescence, 72 h; Potency, µM (titrated, usually from 46.1 µM), usual class: cytotoxic; 400,000 tested, 1.4% active; also: nearly all actives have a fitted effect of over 60% in size
#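 Cells are dispensed, compounds pinned in, plates held at 37 °C for 72 h, then CellTiter-Glo is added and luminescence read after 10 minutes. Cell line: parental KB-3-1 in phenol-red-free DMEM, 10% FBS.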
# Active calls of the source: *; i = inactive; ? = inconclusive; . = not tested or not shown; [ ] = remark or other dose. Calls follow the shape of the dose curve; as a rule, active = well fitted curve in the direction sought with a large enough effect; inconclusive = small, poorly fitted or top-dose-only effect, or another doubt; inactive = no such curve, though single readings can be large; an effect the other way counts as inactive or inconclusive. Unless noted, % is scaled to controls: 0 for no effect and ±100 for the full control effect; potency is read from the fitted curve at half-maximal effect.
SMILES,DT40 TDP1 CPT,TDP1 cell noCPT,KB-V1 cytotox,HT1080 IDH1KD tx,HT1080-NT tox,KB-3-1 cytotox
O=C(CN1CCCC1c1cccs1)Nc1cccc(S(=O)(=O)N2CCCC2)c1 (stereo not given),15µM*,?,i,-4%,-3%[9.24 µM],?
O=C(NCc1cccnc1)C(=O)C1C(=O)Nc2ccccc21 (stereo not given),-2%,1%,i,2%,0%,i
COc1cc(NC(=O)C(C)N2CCN(C(=O)C3CC3)CC2)cc(OC)c1 (stereo not given),1%,1%,i,1%,0%,i
COc1ccccc1C1CC(=O)Nc2cc3c(cc21)OCCO3 (stereo not given),5.2µM*,5.2µM*,5.8µM*,1.8µM*,2.2µM*,?
Cn1c(=O)oc2cc(S(=O)(=O)N3CCCC(C(=O)NCCN4CCOCC4)C3)ccc21 (stereo not given),-2%,-5%,i,-5%,-7%,i
O=S(=O)(c1ccc(Cl)cc1)N1CCC2(CC1)OCCN2S(=O)(=O)c1cccs1,?,18µM*,?,-17%,-1%,i
Cc1ccccc1C(=O)N1CCC(C(=O)NC(C)c2ccc(-n3ccnc3)cc2)CC1 (stereo not given),1%,8%,.,5%,2%,.
COc1ccccc1CNc1nc(-c2ccoc2)nc2ccccc12,15µM*,26µM*,.,.,.,.
CN(CCCC(=O)O)c1ccc(N=Nc2ccc([N+](=O)[O-])cc2)cc1,?,?,i,-22%,-4%,?
CCOC(=O)Cc1cc(=O)[nH]n(-c2ccccc2)c1=O,3%,7%,i,-4%,-6%,i
CCOC(=O)[C@]12CCCC=C1N(Cc1ccccc1)C(=O)[C@H](CC(=O)NCc1ccc(OC)c(OC)c1)C2,?,?,i,-16%,0%,i
CCc1ccc(NC(=O)C2CCN(S(=O)(=O)c3ccc4c(c3)NC(=O)CO4)CC2)cc1,?,?,i,-10%,-17%,i
O=C(Nc1ccc(OC(F)F)cc1)c1nc(SCc2ccccc2F)ncc1Cl,?,13µM*,i,.,.,i
C[C@@H]1CN=C2N(CCNC(=O)CCC3CCCCC3)[C@H](Cc3ccc(O)cc3)CN21,13µM*,16µM*,i,3%,-3%,i
O=S(=O)(c1ccccc1)N1CCC2(CCCN(c3ccccn3)C2)CC1,?,21µM*,.,.,.,.
OC(c1ccc(Cl)cc1)c1ncc(-c2ccc(Oc3ccccc3)cc2)[nH]1 (stereo not given),21µM*,21µM*,i,23µM*,23µM*,?
CCC1CCCCN1S(=O)(=O)c1ccc(C(=O)Nc2nnc(-c3cccs3)o2)cc1 (stereo not given),6.3µM*,6.3µM*,5µM*,14µM*,8.9µM*,?
Nc1cc(S(=O)(=O)N2CCOCC2)ccc1Oc1cccc(Br)c1,?,?,i,-20%,?,i
O=S1(=O)N=C(Oc2cccc(C(F)(F)F)c2)c2ccccc21,.,.,i,.,.,?
C[C@H](CO)N1C[C@H](C)[C@@H](CN(C)C)Oc2c(NC(=O)CCC(F)(F)F)cccc2C1=O,-7%,-6%,i,12%,9%,i
CCc1ccc(N2CC(C)Cn3c2nc2c3c(=O)n(CC(=O)O)c(=O)n2C)cc1 (stereo not given),-13%,1%,?,.,.,i
CCOc1ccccc1N(C(=O)c1snc(C(N)=O)c1N)C(C(=O)NCCC(C)C)c1ccco1 (stereo not given),?,21µM*,13µM*,0%,-11%,i
CN(C)S(=O)(=O)c1cccc(N=C2SCCN2Cc2ccccc2)c1,?,21µM*,i,-14%,-19%,i
COc1ccc(S(=O)(=O)N(C)C)cc1NC(=O)COC(=O)C1CC1,1%,11%,i,3%,-2%,i
CCc1cccc(C)c1NC(=O)C1CCN(c2nn3c(=O)cc(C)nc3s2)CC1,?,15%,?,1%,2%,i
SMILES,DT40 TDP1 CPT,TDP1 cell noCPT,KB-V1 cytotox,HT1080 IDH1KD tx,HT1080-NT tox,KB-3-1 cytotox
Cc1ccc(S(=O)(=O)N(C)C)cc1NC(=S)NC(C)CCCC(C)C (stereo not given),26µM*,?,?,?,?,?
COc1ccccc1-c1csc(NC(=O)c2cc(-c3cccs3)nc3ccccc23)n1,-21%,-27%,i,12%,5%,i
COC(=O)c1ccccc1NC(=O)c1cnc(Nc2ccc(OC)cc2)c2ccccc12,23µM*,9.2µM*,i,.,.,i
Cc1ncsc1C(=O)N1N=C2/C(=C/c3ccccc3)CCCC2C1c1ccccc1 (stereo not given),?,?,21µM*,-16%,0%,?
O=[N+]([O-])c1ccc(N2CCC(=NOCc3ccc(Cl)cc3)CC2)cc1,21µM*,10µM*,15µM*,-30%,?,i
CCOC(=O)[C@@H]1[C@H]2COc3ccccc3[C@H]2N2C(=O)N(c3cccc(C)c3)C(=O)[C@]12C,-9%,-6%,i,2%,19%,i
CCOCCCNC(=O)CSCc1nc(-c2ccc(SC)cc2)oc1C,?,?,i,-3%,5%,i
COc1ccccc1C(=O)NC(=S)Nc1ccc(N2CCN(C(=O)c3ccco3)CC2)cc1,?,15µM*,i,12%,4%,i
O=C(Nc1ccccc1)Nc1nnc(SCc2ccc(Cl)cc2)s1,?,-22%,i,1%,-1%,i
CCC1=C(OC(=O)N(CC)CC)N2C(=O)OC(=NCCOC)[C@]2(Cc2ccccc2)[C@H]2C1=CC[C@H]1C(=O)N(CC)C(=O)[C@H]12,-4%,-5%,i,8%,13%,i
COc1ccc(-n2c(C)cc(/C=N/Nc3nnc(C)n3N)c2C)cc1,23µM*,16µM*,i,?,-14%,i
Cc1ccc(CN(C(=O)COc2ccccc2[N+](=O)[O-])c2ccccn2)o1,?,?,i,.,.,i
CCC(CC)C(=O)Nc1cccc(C(=O)Nc2ccc(S(=O)(=O)Nc3ccc(C)cc3)cc2)c1,21µM*,?,?,?,?,?
Cc1nn(C)c2c1c(-c1ccccc1)cc(=O)n2CC(=O)NC(C)(C)C,?,?,i,.,.,i
CC(C)C[C@H](NC(=O)c1nc[nH]c1C(=O)N[C@@H](CCCCNC(=O)OC(C)(C)C)C(=O)OC(C)(C)C)C(=O)OCc1ccccc1,?,?,i,0%,?,?
O=C(c1nn2c(C(F)(F)F)cc(-c3cccs3)nc2c1Br)N1CCCc2ccccc21,9.2µM*,8.2µM*,?,?,-23%,?
Cn1cccc1/C=C1\SC(=Nc2ccccc2)NC1=O,2.9µM*,2.3µM*,2.6µM*,5.2µM*,?,2.3µM*
CCOC(=O)C(=O)N(C)c1c(CC)nc2c(OCc3cccc(Cl)c3)cccn12,16µM*,?,i,14%,9%,i
Cc1ccc2c(C)nc(Nc3nc(CSc4nnc(C)s4)cc(=O)[nH]3)nc2c1,11µM*,20µM*,i,?,?,?
